# Data: ChEMBL document CHEMBL3988442, “University of Dundee, Small-Polar-MMV Screening Library” (2021)
# Hit rate of the full screen: of about 66,000 compounds, about 960 (1.5%) showed an effect of 50% or more. This excerpt belongs to a sample that is enriched for strong results.
# Test system: Trypanosoma brucei
# Assay: Trypanosoma brucei 72 hour study
# Format: functional, organism-based
# Set-up: scale not given: in the data most compounds retested in dose-response had high values
smiles,measurement,setting,value
O=C(COC[C@@]12CCC[C@@H]1CN(C1CCCC1)C2)N1CCCC1.O=C(O)C(F)(F)F,Percent Effect,"30.3 µM, […]",-80.12%
CSc1ccc(CNC(c2ccccc2F)c2nccn2C)cc1.Cl (stereo not drawn),Percent Effect,10 µM,-81.16%
CN(C)C(=O)Cc1ccccc1NCc1cccc(F)c1F,Percent Effect,"30.3 µM, […]",97.11%
CN(C)C(=O)Cc1ccccc1NCc1cccc2cccnc12,Percent Effect,"30.3 µM, […]",4.964%
CN(C)C(=O)Cc1ccccc1NCc1cc(C#N)ccc1F,Percent Effect,"30.3 µM, […]",-2.182%
CN(C)CCNC(=O)c1sccc1N(C)S(=O)(=O)c1ccc(Cl)cc1,Percent Effect,"30 µM, 30.03 µM",-35.26%
COc1ccc(-c2ccccc2CCN)c(OC)c1OC,Percent Effect,"30 µM, 30.03 µM",106.1%
COc1ccc(-c2cc(CN)ccc2F)c(OC)c1OC,Percent Effect,"30.3 µM, […]",-22.81%
COc1ccc(-c2ccccc2CN)c(OC)c1,Percent Effect,"30 µM, 30.03 µM",-56.26%
CO[C@H]1CCN(Cc2ccoc2)C[C@@H]1Cc1ccccc1.O=C(O)C(F)(F)F,Percent Effect,"30.3 µM, […]",-12.49%
C[C@@H]1C[C@@H]2CCN(C(=O)c3ccncn3)C[C@H]2O1,Percent Effect,"30 µM, 30.03 µM",-27.33%
COc1cc(N2CCC3(CCCN(C(=O)c4cnccn4)C3)C2)ncn1.O=C(O)C(F)(F)F (stereo not drawn),Percent Effect,"30 µM, 30.03 µM",-22.02%
O=C(NCCCO)c1cc(-c2ccc3c(c2)CCO3)n[nH]1,Percent Effect,"30 µM, 30.03 µM",-14.14%
O=C(NCCCN1CCOCC1)c1cc(-c2ccc3c(c2)CCO3)n[nH]1,Percent Effect,"30 µM, 30.03 µM",57.45%
O=C(NCCN1CCOCC1)c1cc(-c2ccc3c(c2)CCO3)n[nH]1,Percent Effect,"30 µM, 30.03 µM",31.8%
O=C(NCc1nnc2n1CCCCC2)N(CC1CCOC1)C1CC1 (stereo not drawn),Percent Effect,"30 µM, 30.03 µM",-56.14%
CNc1cc2c(nn1)CCN(C(=O)c1cccc3c1OCCO3)C2,Percent Effect,10 µM,-31.25%
OCC1(Cc2ccc(Cl)cc2)CCN(Cc2ccccc2O)CC1,Percent Effect,"30.3 µM, […]",-146.1%
COc1ccc(CN2CCC(CO)(Cc3ccc(Cl)cc3)CC2)c(O)c1,Percent Effect,"30.3 µM, […]",-63.01%
COc1cccc(CN2CCC(CO)(Cc3ccc(Cl)cc3)CC2)c1O,Percent Effect,"30.3 µM, […]",102.9%
CC(C)CNC(=O)[C@H]1C[C@@H]2CN(C(=O)Nc3ccc(F)cc3)C[C@H]1O2,Percent Effect,"30 µM, 30.03 µM",-34.27%
O=C(O)C(F)(F)F.O=S(=O)(c1ccccc1)N1CCC2(CCCN2Cc2cccc(Cl)c2)C1 (stereo not drawn),Percent Effect,"30 µM, 30.03 µM",-34.57%
CCS(=O)(=O)N1CCCC2(CCCN2Cc2cccc(F)c2)C1.O=C(O)C(F)(F)F (stereo not drawn),Percent Effect,"30 µM, 30.03 µM",-82.26%
O=C(O)C(F)(F)F.O=C(O)C(F)(F)F.O=S(=O)(c1ccccc1)N1CCC2(CCCN2Cc2cccnc2)C1 (stereo not drawn),Percent Effect,"30.3 µM, […]",-446.5%
O=S(=O)(c1ccccc1)N1CCC2(CCCN2Cc2cccc(F)c2)C1 (stereo not drawn),Percent Effect,"30.3 µM, […]",56.8%
O=S(=O)(c1ccccc1)N1CCC2(CCCN2Cc2ccccc2Cl)C1 (stereo not drawn),Percent Effect,"30.3 µM, […]",33.63%
O=S(=O)(c1ccccc1)N1CCC2(CCCN2Cc2ccc(Cl)cc2)C1 (stereo not drawn),Percent Effect,"30.3 µM, […]",61.41%
O=C(C1CC1)N1CCC2(CCN2Cc2ccc(F)cc2)C1.O=C(O)C(F)(F)F (stereo not drawn),Percent Effect,"30.3 µM, […]",-12.66%
Cc1cccnc1CN1CC[C@H](Oc2cccc(F)c2)[C@@](C)(O)C1,Percent Effect,"30.3 µM, […]",-17.61%
O=C1CC(NS(=O)(=O)c2ccc(Br)cc2)CN1 (stereo not drawn),Percent Effect,"30 µM, 30.03 µM",-19.04%
CN(C(=O)CCc1ccncc1)C1CCCN(CCc2ccccc2)C1 (stereo not drawn),Percent Effect,"30 µM, 30.03 µM",2.42%
CC(C)C(=O)NCC(=O)N(C)C1CCCN(CCc2ccccc2)C1 (stereo not drawn),Percent Effect,"30.3 µM, […]",1.246%
CN(C(=O)CSc1ccccn1)C1CCCN(CCc2ccccc2)C1 (stereo not drawn),Percent Effect,"30 µM, 30.03 µM",106.3%
CCn1nccc1C(=O)NC(Cn1cccn1)C(C)(C)C (stereo not drawn),Percent Effect,"30.3 µM, […]",-6.087%
CC(C)(C)C(Cn1cccn1)NC(=O)c1ccco1 (stereo not drawn),Percent Effect,"30.3 µM, […]",101.2%
Cn1cc(C(=O)NC(Cn2cccn2)C(C)(C)C)cn1 (stereo not drawn),Percent Effect,"30.3 µM, […]",-4.857%
CC(CNC(=O)CCCn1cncn1)N1CCc2ccccc2C1 (stereo not drawn),Percent Effect,"30 µM, 30.03 µM",-32.01%
CCOC(=O)c1sc(NC(=O)CN(C)S(C)(=O)=O)c(C#N)c1C,Percent Effect,"30 µM, 30.03 µM",-8.874%
Cc1sc(NC(=O)CN(C)S(C)(=O)=O)c(C#N)c1C,Percent Effect,"30 µM, 30.03 µM",51.13%
CCCC(=O)Nc1sc(C(=O)OCC)c(C)c1C#N,Percent Effect,"30 µM, 30.03 µM",19.97%
Cl.O=C(Nc1nc2c(s1)CNCC2)NC1CCCC1,Percent Effect,"30 µM, 30.03 µM",-50.11%
Cl.NC(C(=O)N1CCSc2ccccc2C1)c1ccccc1 (stereo not drawn),Percent Effect,"30 µM, 30.03 µM",1.138%
Cc1nn2c(-c3snnc3C)nnc2s1,Percent Effect,"30 µM, 30.03 µM",-55.36%
COCCC(=O)N1CC2(CCN(Cc3cccc(Cl)c3)CC2)C1.O=C(O)C(F)(F)F,Percent Effect,"30 µM, 30.03 µM",-25.19%
Cc1nnc(N2CC[C@H]3C[C@@H](C(=O)N4CCCC4)O[C@H]3C2)s1.O=C(O)C(F)(F)F,Percent Effect,"30.3 µM, […]",-391.5%
O=C1NCc2ccc(NC(=O)C3CCCN3c3nccs3)cc21 (stereo not drawn),Percent Effect,"30 µM, 30.03 µM",23.55%
O=C(Nc1ccc(OC2CCCC2)cc1)C1CCCN1c1nccs1 (stereo not drawn),Percent Effect,"30.3 µM, […]",83.44%
O=C(Nc1cccc(F)c1)C1CCCN1c1nccs1 (stereo not drawn),Percent Effect,"30.3 µM, […]",1.599%
O=C(N1CCOCC1)[C@@]12CCO[C@@H]1CCN(CC1CCCC1)C2.O=C(O)C(F)(F)F,Percent Effect,"30 µM, 30.03 µM",-11.27%
Cc1ccccc1CS(=O)(=O)CC(=O)N(C)Cc1cccc(F)c1,Percent Effect,"30.3 µM, […]",-71.65%
CN(Cc1cccc(F)c1)C(=O)CS(=O)(=O)Cc1ccc(Cl)c(Cl)c1,Percent Effect,"30.3 µM, […]",45.42%
CN(Cc1cccc(F)c1)C(=O)CS(=O)(=O)Cc1c(Cl)cccc1Cl,Percent Effect,"30.3 µM, […]",83.04%
CCOc1nnc(CN(C)CC2CCCN2c2cccnn2)s1 (stereo not drawn),Percent Effect,"30 µM, 30.03 µM",2.197%
O=C(O)C(F)(F)F.O=C(O)C(F)(F)F.O=C(c1cnc2n1CCN(Cc1ccccc1)C2)N1CCCC1,Percent Effect,"30.3 µM, […]",-305.8%
COc1ccc(N2CCC(N3CCOC(C(F)(F)F)C3)CC2)cc1 (stereo not drawn),Percent Effect,"30 µM, 30.03 µM",-19.82%
CNC1CCN(C2CCN(c3ccc(-c4ccco4)cc3)CC2)CC1,Percent Effect,"30.3 µM, […]",100.1%
NC1CCN(C2CCN(c3ccc(-c4ccco4)cc3)CC2)CC1,Percent Effect,"30.3 µM, […]",-49.5%
O=C(O)c1ccccc1C1CCN(C2CCN(c3ccccc3)CC2)C1 (stereo not drawn),Percent Effect,"30.3 µM, […]",-16.4%
NCC1CCN(C2CCN(c3ccc(-c4ccco4)cc3)CC2)C1 (stereo not drawn),Percent Effect,"30.3 µM, […]",100.4%
CCc1cccc(N2CCC(NC(=O)c3ccco3)CC2)c1,Percent Effect,10 µM,-6.636%
same,Percent Effect,"30.3 µM, […]",-4.063%
Cn1cc(CN2CCc3onc(C(=O)N4CCCC4)c3C2)cn1.O=C(O)C(F)(F)F,Percent Effect,"30.3 µM, […]",-19.54%
O=C(c1cscn1)N1C[C@H]2CCC[C@@]2(COCc2ccccn2)C1,Percent Effect,"30.3 µM, […]",-7.729%
Cc1ccc(CNC(CN2CCN(C)CC2)c2ccccc2)cc1 (stereo not drawn),Percent Effect,"30 µM, 30.03 µM",0.9317%
CN1CCN(CC(NCc2ccc(F)c(F)c2)c2ccccc2)CC1 (stereo not drawn),Percent Effect,"30 µM, 30.03 µM",-11.08%
Cc1cccc(CNC(CN2CCN(C)CC2)c2ccccc2)c1 (stereo not drawn),Percent Effect,"30 µM, 30.03 µM",38.01%
CN1CCN(CC(NCc2cccc(O)c2)c2ccccc2)CC1 (stereo not drawn),Percent Effect,"30 µM, 30.03 µM",100.4%
Cc1ccc(CNC(CN2CCN(C)CC2)c2ccccc2)cc1C (stereo not drawn),Percent Effect,"30 µM, 30.03 µM",57.4%
COc1cccc(CNC(CN2CCN(C)CC2)c2ccccc2)c1 (stereo not drawn),Percent Effect,"30 µM, 30.03 µM",-23.58%
Cc1noc(C)c1CNCC1Cn2nncc2CO1.O=C(O)C(F)(F)F (stereo not drawn),Percent Effect,"30.3 µM, […]",-105.3%
COCC1CN(C(=O)CS(C)(=O)=O)Cc2ncn(CC3CC3)c21 (stereo not drawn),Percent Effect,"30.3 µM, […]",-30.37%
C1CCN(CCO[C@@H]2CC[C@H]3[C@H]2OCCN3CC2CCOCC2)C1.O=C(O)C(F)(F)F.O=C(O)C(F)(F)F,Percent Effect,"30 µM, 30.03 µM",-27.36%
Cc1ncsc1-c1nnc(C2CCN(Cc3ccccc3F)CC2)o1,Percent Effect,"30.3 µM, […]",-22.5%
CNCc1ccc([C@@H]2CN(C(C)=O)C[C@H]2C(=O)N(C)C)cc1.Cl,Percent Effect,"30.3 µM, […]",-5.387%
CN(C)CCN1CCC2(CCN(C(=O)c3ccncc3)CC2)C1=O.O=C(O)C(F)(F)F.O=C(O)C(F)(F)F,Percent Effect,"30.3 µM, […]",-21.17%
CN1CCOCC12CCN(Cc1ccoc1)CC2.O=C(O)C(F)(F)F.O=C(O)C(F)(F)F,Percent Effect,"30.3 µM, […]",-44.43%
Cn1cc(-c2c(C#N)c(N)nc3c2CCc2[nH]ccc2-3)cn1,Percent Effect,"30.3 µM, […]",27.56%
COc1ncc(-c2c(C#N)c(N)nc3c2CCc2[nH]ccc2-3)cn1,Percent Effect,"30.3 µM, […]",-6.46%
Cc1n[nH]c(C)c1-c1c(C#N)c(N)nc2c1CCc1[nH]ccc1-2,Percent Effect,"30.3 µM, […]",52.57%
CC(C)CN1C[C@H]2C[C@H](C(=O)N3CCCC3)[C@@H](C1)O2.O=C(O)C(F)(F)F,Percent Effect,"30.3 µM, […]",-50.57%
CN(C)CCN1CCN(C)c2nc(-c3ccccc3)ncc2C1=O,Percent Effect,"30.3 µM, […]",17.36%
COc1cccc(-c2ncc3c(n2)N(C)CCN(CCN(C)C)C3=O)c1,Percent Effect,"30.3 µM, […]",19.59%
CCc1ccc(-c2ncc3c(n2)N(C)CCN(CCN(C)C)C3=O)cc1,Percent Effect,"30.3 µM, […]",100.5%
Cl.O=C(O)[C@@H]1CCCN1c1nccc(Nc2ccccc2)n1,Percent Effect,"30.3 µM, […]",-31.15%
same,Percent Effect,"10 mM, 10 mM as filed; unlikely as a test dose",-16.56%
Cc1cc(F)ccc1-n1cc(O)c(C(=O)NCC2(O)CCC2)n1,Percent Effect,"30 µM, 30.03 µM",-18.18%
CCN(CC1CCOC1)C(=O)Cn1nnn(-c2cccs2)c1=O (stereo not drawn),Percent Effect,"30 µM, 30.03 µM",-61.65%
O=C(Cn1nnn(-c2cccs2)c1=O)NCC1CCOC1 (stereo not drawn),Percent Effect,"30 µM, 30.03 µM",53.07%
O=C(Cn1nnn(-c2cccs2)c1=O)N(CC1CCOC1)C1CC1 (stereo not drawn),Percent Effect,"30 µM, 30.03 µM",-28.27%
c1ccc(-c2nc(CNCCn3cccn3)cs2)cc1,Percent Effect,"30 µM, 30.03 µM",-63.26%
Cc1cnn(CCNCc2csc(COc3ccccc3)n2)c1,Percent Effect,"30.3 µM, […]",54.15%
c1ccc(OCc2nc(CNCCn3cccn3)cs2)cc1,Percent Effect,"30.3 µM, […]",-9.773%
Cc1cnn(CCCNCc2csc(COc3ccccc3)n2)c1,Percent Effect,"30.3 µM, […]",10.81%
CC(Cn1cccn1)NCc1csc(COc2ccccc2)n1 (stereo not drawn),Percent Effect,"30.3 µM, […]",63.51%
CC(Cn1cccn1)NCc1csc(Cc2ccccc2)n1 (stereo not drawn),Percent Effect,"30.3 µM, […]",32.28%
CC(Cn1cccn1)NCc1csc(COc2ccc(F)cc2)n1 (stereo not drawn),Percent Effect,"30.3 µM, […]",4.13%
Clc1ccc(Cc2nc(CNCCn3cccn3)cs2)cc1,Percent Effect,"30.3 µM, […]",19.22%
c1ccc(Cc2nc(CNCCn3cccn3)cs2)cc1,Percent Effect,"30.3 µM, […]",100.2%
